Test results taken from PubChem BioAssay (NCI).
About 79,000 compounds went through this panel and 15% of them were active in at least one assay; those are over-represented in the sample as a whole. The source made the active and inactive calls. Rule as the data show it: active = growth inhibition above about 70%; inactive = the rest.

Assay: NCI Yeast Anticancer Drug Screen. Data for the rad18 strain (AID 177)
Settings: S. cerevisiae rad18 mutant growth inhibition; at 100.0 µM; stronger effect = higher value
Summary of the method: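 DNA-repair-defective yeast; compound treatment; growth inhibition scored against vehicle.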

For CN(C)c1ccc(C2CC(C)(O)Oc3cc4c(cc32)OCO4)cc1 (configuration not stated), which growth inhibition is on record?
Its growth inhibition is 95% (active).

With O=P(NC1CCCCC1)(OCc1ccccc1)OCc1ccccc1 as the compound, how does the growth inhibition read?
Its growth inhibition is 28% (inactive).

For COc1oc(C(=O)NC2CCCCC2)c(-c2ccc(Cl)cc2)c1S(=O)(=O)c1ccccc1, which growth inhibition is on record?
Its growth inhibition is 80% (active).

With C[Si](C)(C)/C=C/CCNC(C#N)c1ccccc1 (configuration not stated) as the compound, how does the growth inhibition read?
Its growth inhibition is 92% (active).

With CCOc1ccc(NC(=O)C2=C(C)NC(C)=C(C(=O)Nc3ccc(OCC)cc3)C2c2cccc([N+](=O)[O-])c2)cc1 as the compound, how does the growth inhibition read?
The growth inhibition was 83% (active).

Which growth inhibition does the source give for CN(C)CCOC1(Cc2ccc(F)cc2)CCC(C(C)(C)C)CC1 (configuration not stated) here?
Its growth inhibition is 98% (active).

Which growth inhibition does the source give for CC1(C)CC(=O)C(/C=N/c2nc(-c3ccccc3)cs2)=C(O)C1 here?
Its growth inhibition is 91% (active).

For CC(=O)Nc1ccc2c(c1)Cc1cc(N=C3C=CC(=O)O3)ccc1-2, which growth inhibition is on record?
The growth inhibition was 99% (active).

For O=C1C=C(Cl)C(=O)C(c2ccc(Cl)cc2)=C1, which growth inhibition is on record?
The growth inhibition was 97% (active).

Which growth inhibition does the source give for CNCCCNc1c2ccccc2nc2cccc([N+](=O)[O-])c12 here?
Its growth inhibition is 96% (active).

For CCCCCCCCCCCC(O)S(=O)(=O)O (configuration not stated), which growth inhibition is on record?
Its growth inhibition is 90% (active).

With CC(C)OC(=O)c1ccc(CCc2cc(O)c(Br)cc2O)cc1 as the compound, how does the growth inhibition read?
The growth inhibition was 93% (active).

With CCc1cc(O)c(Cl)c(C)c1Cl as the compound, how does the growth inhibition read?
Its growth inhibition is 63% (inactive).

For C(=Nc1ccc(-c2cc(-c3ccccc3)nc3ccc4ccccc4c23)cc1)c1ccccc1, which growth inhibition is on record?
Its growth inhibition is 73% (active).

For CSc1nc(C)c(CCOC(C)=O)c(N=P(c2ccccc2)(c2ccccc2)c2ccccc2)n1, which growth inhibition is on record?
The growth inhibition was 91% (active).

With CS(=O)(=O)SCc1ccc([N+](=O)[O-])cc1 as the compound, how does the growth inhibition read?
The growth inhibition was 97% (active).

With COC1=C(OC)C(=O)C(Sc2ccc3ccccc3c2)=CC1=O as the compound, how does the growth inhibition read?
The growth inhibition was 87% (active).
